Assay [1] is described as follows: inhibitors of TNFa-induced NFkB p65 translocation, primary screen, imaging, HUVEC, MLSMR starter and 10KST1 sets (AID 438;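 active = inhibition above 20% together with a positive visual image hit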;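 note: compound added about 3h40 before a 20 min TNFalpha stimulation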;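 for inhibition: signal is the nuclear over cytoplasmic p65 intensity ratio per well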). As to conditions: HUVEC TNFa-induced p65 nuclear translocation; cell count: measured here: nuclei count (cytotoxicity indicator), at 2.08 µM; inhibition: at 2 µM, stronger effect = higher value, 0% TNFa-plus-vehicle, 100% no-TNFa wells.
Assay [2] can be described thus: inhibitors of mutant huntingtin aggregation, primary screen, imaging, exon1htt(103Q)mCFP cells, high-content imaging (AID 483;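 active = visual image review flags a hit and inhibition of aggregation exceeds 20%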;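 note: compound exposure lasted 3 days before fixation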;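 for nuclei count: percent of the per-plate median nuclei count of sample wells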). To be noted: exon1htt(103Q)mCFP cell line, aggregate imaging, at 2 µM; inhibition of aggregation: stronger effect = higher value; nuclei count: measured here: cell count, toxicity.
A short description of assay [3]: inhibitors of E-selectin induction by TNFa, primary screen, imaging, HUVEC, immunofluorescence, MLSMR starter and 10KST1 sets (AID 487;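 active = visually confirmed hit in the image check and inhibition above 20%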;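 for inhibition: signal is fraction of cell area covered by stained E-selectin grains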;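 for nuclei count: 100% = median nuclei count of all wells on the same plate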). As to conditions: HUVEC TNFalpha-induced E-selectin immunofluorescence imaging, at 2 µM; inhibition: stronger effect = higher value; nuclei count: measured here: cell number, toxicity.
Assay [4] addresses Voltage-gated potassium channel subunit beta-2 (Rattus norvegicus) (UniProt P62483). Briefly: KvBeta enzyme negative modulators, primary screen, biochemical, NADPH fluorescence (AID 622;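 active = fluorescence slope higher than the sample average by over 3 SD, cut at about -0.22 in these data, passing the limit was not always enough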;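 note: slope of raw intensity against log time taken from 70 to 1610 s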). To be noted: recombinant KvBeta, 4-cyanobenzaldehyde reduction, at 10 µM, stronger effect = higher value.
The target is the same in assay [5]. Briefly: KvBeta positive modulators, primary screen, biochemical, NADPH fluorescence (AID 623;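 active = NADPH fluorescence slope more negative than the mean of all samples by about 3 SD, 99.7% confidence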;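 note: fluorescence intensity change per second fitted from 20 to 320 s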). As to conditions: Recombinant KvBeta, NADPH fluorescence decrease slope, 10 min; at 10 µM; stronger effect = lower value.
For assay [6], the target named is Alpha-2C adrenergic receptor (Homo sapiens) (UniProt P18825). Briefly: modulators of alpha2C/GIRK thallium flux, primary screen, cell-based, HEK293 alpha2C/GIRK1/2 (AID 624).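 Note: slope of fluorescence ratio to pre-addition baseline per second over 15 to 24 s.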 To be noted: thallium flux BTC fluorescence, at 10 µM, actives lie on both sides.
Chain of Alpha-2C adrenergic receptor (Homo sapiens) (P18825 whole entry, looked up): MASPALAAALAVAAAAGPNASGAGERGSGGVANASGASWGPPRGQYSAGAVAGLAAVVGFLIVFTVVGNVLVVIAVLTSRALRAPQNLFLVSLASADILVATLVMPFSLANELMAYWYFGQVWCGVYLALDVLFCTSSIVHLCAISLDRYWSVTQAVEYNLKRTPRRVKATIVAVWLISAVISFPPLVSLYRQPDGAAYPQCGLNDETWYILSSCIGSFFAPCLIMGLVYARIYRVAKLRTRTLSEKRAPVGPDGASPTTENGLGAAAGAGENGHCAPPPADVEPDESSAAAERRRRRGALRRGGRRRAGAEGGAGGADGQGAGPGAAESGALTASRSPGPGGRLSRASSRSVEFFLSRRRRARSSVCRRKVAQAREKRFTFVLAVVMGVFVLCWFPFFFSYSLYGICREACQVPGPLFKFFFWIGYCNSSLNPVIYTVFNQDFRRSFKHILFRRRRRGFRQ
Assay [7] in a line: inhibitors of Sendai virus-induced IRF3 signaling, primary screen, TLR/RLR signaling modifier project, cell-based, Sendai virus stimulus, luciferase, 10K MLSCN set (AID 602276;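 active = inhibition at or above 50% at 10 µM; inactive = inhibition below 50%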;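 note: firefly luciferase from ISG56 promoter only with Renilla not read in this screen; 0% = Sendai virus plus DMSO and 100% = medium plus DMSO without virus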). As to conditions: HEK293 RL24 IRF3 luciferase reporter, at 10 µM, stronger effect = higher value.
Assay [8] is described as follows: inhibitors of poly I:C-induced TLR3 signaling, primary screen, cell-based, poly I:C stimulus, luciferase, 10K MLSCN set (AID 602277;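 active = inhibition of the reporter signal at or above 50%; inactive = inhibition below 50%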). To be noted: HEK293-TLR3 RL24 IRF3 luciferase reporter, at 10 µM, stronger effect = higher value.

Calls of active or inactive are those of the source.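 Rule for the calls, unless noted: active = fluorescence slope after compound addition differing from the mean of all screened samples at 99.7% confidence, in either direction; inactive = the rest.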

Chain of Voltage-gated potassium channel subunit beta-2 (Rattus norvegicus) (P62483 whole entry, looked up): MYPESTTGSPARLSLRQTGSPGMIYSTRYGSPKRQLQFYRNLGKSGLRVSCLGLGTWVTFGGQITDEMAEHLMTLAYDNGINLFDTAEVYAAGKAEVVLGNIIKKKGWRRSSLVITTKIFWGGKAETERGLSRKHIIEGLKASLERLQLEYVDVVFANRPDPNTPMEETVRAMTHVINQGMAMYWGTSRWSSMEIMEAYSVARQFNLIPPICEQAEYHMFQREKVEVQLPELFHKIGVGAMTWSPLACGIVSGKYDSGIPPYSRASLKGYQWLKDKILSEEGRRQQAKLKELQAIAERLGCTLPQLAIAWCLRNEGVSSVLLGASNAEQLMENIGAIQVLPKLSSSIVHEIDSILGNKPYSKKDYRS

With `Cc1occc1-c1nnc(SCC(=O)c2ccc(F)cc2)n1Cc1ccco1`, in assay [1], the cell count came to 370. In addition, the inhibition in assay [1] is 5% (inactive); in assay [3], -42.8% (inactive); in assay [7] it was 9.07% (inactive); in assay [8], 12% (inactive). In assay [2], the inhibition of aggregation is 21.2% (inactive). Moreover, the results for the nuclei count in assay [2] and in assay [3] were 87.3% and 107%, respectively. Moreover, in assay [4], the fluorescence slope was -0.393 (inactive). The NADPH fluorescence slope in assay [5] was 2e-06 (inactive). Besides, the slope in assay [6] was 0.00656 (inactive).

For `CCc1nnc2sc(-c3cc(-c4ccccc4)nc4ccccc34)nn12`, the cell count in assay [1] worked out at 267. The inhibition in assay [1] was 5.4% (inactive); in assay [3] it was 3.3% (inactive); in assay [7], 8.15% (inactive); in assay [8], 26.8% (inactive). For the same compound, the inhibition of aggregation in assay [2] was 7.4% (inactive). Moreover, the results for the nuclei count in assay [2] and in assay [3] were 87% and 90.4%, respectively. Moreover, the fluorescence slope in assay [4] is -0.436 (inactive). For the same compound, in assay [5], the NADPH fluorescence slope is 2.9e-06 (inactive). For the same compound, the slope in assay [6] was 0.00312 (inactive).

Take `O=C1CN(Cc2ccccc2)C(=NCc2ccco2)S1`: in assay [1], the cell count was found to be 446. Besides, the inhibition was 3.4% (inactive) in assay [1], 13.6% (inactive) in assay [3], 8.96% (inactive) in assay [7] and 30.9% (inactive) in assay [8]. In assay [2], the inhibition of aggregation was -5.3% (inactive). For the same compound, the values for the nuclei count in assay [2] and in assay [3] were 99.8% and 97.4%, respectively. The fluorescence slope in assay [4] was -0.451 (inactive). Besides, the NADPH fluorescence slope in assay [5] was -2.2e-05 (inactive). Further, in assay [6], the slope is 0.00487 (inactive).

Take `Cc1ccccc1N1OC2C(=O)N(c3ccc(F)cc3)C(=O)C2C1c1ccccn1` (centres undefined): in assay [1], the cell count worked out at 680. Also, the inhibition in assay [1] is -3.5% (inactive); in assay [3] it was -36.7% (inactive); in assay [7] it was 10.4% (inactive); in assay [8], 21.1% (inactive). For the same compound, the inhibition of aggregation in assay [2] is -5.9% (inactive). Moreover, the nuclei count in assay [2] was 96.3%; in assay [3], 152%. The fluorescence slope in assay [4] is -0.607 (inactive). Besides, the NADPH fluorescence slope in assay [5] was -1.4e-05 (inactive). Further, the slope in assay [6] was 0.00636 (inactive).

As for `O=C1c2ccccc2NC2CCCCCN12` (centres undefined), the cell count in assay [1] is 445. Besides, the inhibition in assay [1] was -2.1% (inactive); in assay [3], 13.9% (inactive); in assay [7] it was -2.99% (inactive); in assay [8], 4.91% (inactive). Moreover, in assay [2], the inhibition of aggregation was -11% (inactive). In addition, the nuclei count stood at 108% in assay [2] and 110% in assay [3]. In assay [4], the fluorescence slope was -0.417 (inactive). Also, the NADPH fluorescence slope in assay [5] is 2.2e-05 (inactive). In addition, in assay [6], the slope is 0.0068 (inactive).

`CC(=O)Nc1ccc(S(=O)(=O)N2CCC(c3nc4ccccc4[nH]3)CC2)cc1`: the cell count in assay [1] amounted to 232. The inhibition in assay [1] is 0% (inactive); in assay [3] it was 17.7% (inactive); in assay [7] it was 7.22% (inactive); in assay [8], 17.6% (inactive). Moreover, the inhibition of aggregation in assay [2] is 14.3% (inactive). Further, the nuclei count in assay [2] was determined as 93.3%; in assay [3] it was 84.3%. Also, in assay [4], the fluorescence slope was -0.584 (inactive). In assay [5], the NADPH fluorescence slope is -6.2e-05 (inactive). In addition, in assay [6], the slope was 0.00595 (inactive).

Take `CN(Cc1ccccc1)S(=O)(=O)c1ccc(S(=O)(=O)N2CCN(CCC#N)CC2)cc1`: the cell count in assay [1] is 687. Also, the inhibition is -6.9% (inactive) in assay [1], -50.4% (inactive) in assay [3], -12% (inactive) in assay [7] and 11.4% (inactive) in assay [8]. Further, the inhibition of aggregation in assay [2] is -13.6% (inactive). Further, the nuclei count in assay [2] worked out at 111%; in assay [3], 125%. The fluorescence slope in assay [4] is -0.626 (inactive). In assay [5], the NADPH fluorescence slope was -2.8e-05 (inactive). In assay [6], the slope is 0.00717 (inactive).

In the case of `CCOC(=O)N1CCN(C(=O)CN2C(=O)COc3ccc(C)cc32)CC1`, in assay [1], the cell count is 590. The inhibition was 1.5% (inactive) in assay [1], -64.6% (inactive) in assay [3], 7.89% (inactive) in assay [7] and 29.7% (inactive) in assay [8]. Also, the inhibition of aggregation in assay [2] is 9.7% (inactive). Moreover, the nuclei count was found to be 98.6% in assay [2] and 107% in assay [3]. In addition, the fluorescence slope in assay [4] was -0.364 (inactive). The NADPH fluorescence slope in assay [5] was -3.7e-05 (inactive). Moreover, the slope in assay [6] is 0.00215 (inactive).

On to `CCOC(=O)Cc1cc(=O)n2[nH]c(C)c(-c3ccc(OC)cc3)c2n1`, for which, in assay [1], the cell count was found to be 652. For the same compound, the inhibition is -0.3% (inactive) in assay [1], 0.6% (inactive) in assay [3], 14.2% (inactive) in assay [7] and 22.5% (inactive) in assay [8]. Besides, in assay [2], the inhibition of aggregation is 19.2% (inactive). The values for the nuclei count in assay [2] and in assay [3] were 94% and 102%, respectively. Also, the fluorescence slope in assay [4] was -0.301 (inactive). Further, the NADPH fluorescence slope in assay [5] was 1.1e-05 (inactive). Besides, in assay [6], the slope was 0.00404 (inactive).

As to `COC(=O)CCC(=O)Nc1ccc(S(=O)(=O)N2CCCCCC2)cc1`, the cell count in assay [1] came out at 743. Besides, the inhibition in assay [1] is 16.7% (inactive); in assay [3], 34.8% (inactive); in assay [7], 8.32% (inactive); in assay [8] it was 24.1% (inactive). Also, the inhibition of aggregation in assay [2] is -20.5% (inactive). Also, the nuclei count was found to be 97.4% in assay [2] and 116% in assay [3]. In addition, the fluorescence slope in assay [4] was -0.496 (inactive). Further, the NADPH fluorescence slope in assay [5] is -5.3e-05 (inactive). Besides, the slope in assay [6] is 0.00616 (inactive).

For the compound `CCOC(=O)c1ccc(NC(=O)Cn2cc3c(n2)CCC(C)C3)cc1` (centres undefined), the cell count in assay [1] came out at 711. Also, the inhibition in assay [1] was -3.7% (inactive); in assay [3], -6% (inactive); in assay [7], 12.5% (inactive); in assay [8] it was 23.6% (inactive). In assay [2], the inhibition of aggregation is -28.2% (inactive). Also, the results for the nuclei count in assay [2] and in assay [3] were 91.4% and 101%, respectively. Besides, the fluorescence slope in assay [4] was -0.485 (inactive). Besides, the NADPH fluorescence slope in assay [5] is 2.3e-05 (inactive). In addition, the slope in assay [6] was 0.00553 (inactive).

Consider `O=C(C1CCN(S(=O)(=O)c2cccc3cccnc23)CC1)N1CCN(C2CCCCC2)CC1`, for which the cell count in assay [1] came to 412. The inhibition was 10.7% (inactive) in assay [1], -22.1% (inactive) in assay [3], -4.22% (inactive) in assay [7] and 35.6% (inactive) in assay [8]. For the same compound, the inhibition of aggregation in assay [2] was 3.3% (inactive). In addition, the nuclei count turned out to be 69.2% in assay [2] and 106% in assay [3]. Moreover, the fluorescence slope in assay [4] is -0.565 (inactive). Moreover, the NADPH fluorescence slope in assay [5] was -1.6e-05 (inactive). Further, the slope in assay [6] is 0.00678 (inactive).

Consider `CCc1c(C(=O)N2CCOCC2)csc1C`, for which the cell count in assay [1] was 295. Besides, the inhibition in assay [1] was -3.7% (inactive); in assay [3] it was -4.5% (inactive); in assay [7] it was -0.247% (inactive); in assay [8], -13.5% (inactive). For the same compound, the inhibition of aggregation in assay [2] is -15% (inactive). Also, the nuclei count in assay [2] and in assay [3] was 104% in each case. Moreover, the fluorescence slope in assay [4] was -0.409 (inactive). The NADPH fluorescence slope in assay [5] was -7.3e-05 (inactive). Besides, in assay [6], the slope is 0.00413 (inactive).

As to `Cc1ccc(-n2c3c(cc(C(=O)NCCCN4CCOCC4)c2=O)C(=O)CC(C)(C)C3)cc1`, in assay [1], the cell count turned out to be 349. The inhibition is -0.6% (inactive) in assay [1], -65.9% (inactive) in assay [3], -1.07% (inactive) in assay [7] and 36.9% (inactive) in assay [8]. In addition, the inhibition of aggregation in assay [2] is -1.3% (inactive). Also, the nuclei count in assay [2] was determined as 57%; in assay [3], 117%. In addition, the fluorescence slope in assay [4] is -0.58 (inactive). In assay [5], the NADPH fluorescence slope is 9.1e-06 (inactive). For the same compound, the slope in assay [6] was 0.00654 (inactive).
